Results filed as inconclusive are left out. Activity calls are given as the source filed them. Calls come from the whole dose curve; as a rule, active = well fitted curve in the direction sought with a large enough effect; inconclusive = small, poorly fitted or top-dose-only effect, or another doubt; inactive = no such curve, though single readings can be large; an effect the other way counts as inactive or inconclusive.
Assays:
[1] = S16 Schwann cell viability assay (CellTiter-Glo assay) (AID 624031);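 note: cellular ATP luminescence as a viability measure; nearly all actives have a fitted effect of over 70% in size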
How it was run: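 Native S16 rat Schwann cells, 500-750 cells/well in DMEM with 10% FBS, dosed with compound after overnight culture and incubated 24h at 37 degree Celsius/5% CO2. Viability by CellTiter-Glo luminescence; % activity normalized to no-cell wells and DMSO-treated cells.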

3D7 = experiment: qHTS profiling for inhibitors of Plasmodium falciparum proliferation (AID 504749); note: nearly all actives have a fitted effect of over 60% in size; note: potency is the fitted concentration of half-maximal effect; details: P. falciparum in erythrocytes, SYBR Green DNA, 72 h; series mostly up to 12.8 µM
How it was run: (§1)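 SYBR Green fluorescence of parasite DNA, read after lysis and overnight dark incubation, measured growth over 72 h in erythrocyte culture at 0.3% parasitemia and 2.5% hematocrit. Data normalised to DMSO and 0.29 uM artemisinin, with plate-drift correction.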

ATS189 = experiment: as above; details: P. falciparum in erythrocytes, SYBR Green DNA, 72 h; series mostly up to 12.8 µM
How it was run: as §1

ATS95 = experiment: as above; details: P. falciparum in erythrocytes, SYBR Green DNA, 72 h; series mostly up to 12.8 µM
How it was run: as §1

C2A = experiment: as above; details: P. falciparum in erythrocytes, SYBR Green DNA, 72 h; series mostly up to 12.8 µM
How it was run: as §1

CP192 = experiment: as above; details: P. falciparum in erythrocytes, SYBR Green DNA, 72 h; series mostly up to 12.8 µM
How it was run: as §1

CP238 = experiment: as above; details: P. falciparum in erythrocytes, SYBR Green DNA, 72 h; series mostly up to 12.8 µM
How it was run: as §1

CP247 = experiment: as above; details: P. falciparum in erythrocytes, SYBR Green DNA, 72 h; series mostly up to 12.8 µM
How it was run: as §1

CP252 = experiment: as above; details: P. falciparum in erythrocytes, SYBR Green DNA, 72 h; series mostly up to 12.8 µM
How it was run: as §1

CP262 = experiment: as above; details: P. falciparum in erythrocytes, SYBR Green DNA, 72 h; series mostly up to 12.8 µM
How it was run: as §1

CP265 = experiment: as above; details: P. falciparum in erythrocytes, SYBR Green DNA, 72 h; series mostly up to 12.8 µM
How it was run: as §1

CP268 = experiment: as above; details: P. falciparum in erythrocytes, SYBR Green DNA, 72 h; series mostly up to 12.8 µM
How it was run: as §1

Dd2 = experiment: as above; details: P. falciparum in erythrocytes, SYBR Green DNA, 72 h; series mostly up to 12.8 µM
How it was run: as §1

N140 = experiment: as above; details: P. falciparum in erythrocytes, SYBR Green DNA, 72 h; series mostly up to 12.8 µM
How it was run: as §1

P93_24 = experiment: as above; details: P. falciparum in erythrocytes, SYBR Green DNA, 72 h; series mostly up to 12.8 µM
How it was run: as §1

PC15 = experiment: as above; details: P. falciparum in erythrocytes, SYBR Green DNA, 72 h; series mostly up to 12.8 µM
How it was run: as §1

PC49 = experiment: as above; details: P. falciparum in erythrocytes, SYBR Green DNA, 72 h; series mostly up to 12.8 µM
How it was run: as §1

SC27B = experiment: as above; details: P. falciparum in erythrocytes, SYBR Green DNA, 72 h; series mostly up to 12.8 µM
How it was run: as §1

TAB109 = experiment: as above; details: P. falciparum in erythrocytes, SYBR Green DNA, 72 h; series mostly up to 12.8 µM
How it was run: as §1

TAB165 = experiment: as above; details: P. falciparum in erythrocytes, SYBR Green DNA, 72 h; series mostly up to 12.8 µM
How it was run: as §1

Measured: Potency

CC(=O)[C@@H]1CC[C@@H]2[C@@H]3C[C@H](C)C4=CC(=O)CC[C@@]4(C)[C@H]3[C@H](O)C[C@]21C
inactive: all assays above

COc1ccc([C@@H]2CC(=O)c3c(O)cc(O[C@H]4O[C@@H](CO[C@H]5O[C@@H](C)[C@@H](O)[C@@H](O)[C@@H]5O)[C@@H](O)[C@@H](O)[C@@H]4O)cc3O2)cc1O
not listed: CP192
inactive: all other assays above

NC(=O)N[C@H]1NC(=O)NC1=O
not listed: 3D7
inactive: all other assays above

CC(=O)C[C@H](c1ccc([N+](=O)[O-])cc1)c1c(O)c2ccccc2oc1=O
inactive: all assays above

COc1c(O[C@H]2O[C@@H](CO)[C@@H](O)[C@@H](O)[C@@H]2O)cc2c(c1OC)-c1ccc(SC)c(=O)cc1[C@H](NC(C)=O)CC2
inactive: all assays above

C=CC1=C(C(=O)O)N2C(=O)[C@@H](NC(=O)/C(=N\OCC(=O)O)c3csc(N)n3)[C@@H]2SC1
not listed: CP268
inactive: all other assays above

NC(=O)c1cc[n+](CC2=C(C(=O)[O-])N3C(=O)[C@@H](NC(=O)Cc4cccs4)[C@@H]3SC2)cc1
inactive: all assays above

NC(=O)c1ccc[n+]([C@@H]2O[C@H](COP(=O)([O-])OP(=O)(O)OC[C@H]3O[C@@H](n4cnc5c(N)ncnc54)[C@@H](O)[C@@H]3O)[C@@H](O)[C@@H]2O)c1
not listed: [1]
inactive: all other assays above

C[C@H](C(=O)O)c1cccc(Oc2ccccc2)c1
not listed: [1]
inactive: all other assays above

CC(=O)OCC(=O)[C@@]1(O)[C@H](C)C[C@@H]2[C@H]3CCC4=CC(=O)C=C[C@]4(C)[C@]3(F)[C@@H](O)C[C@@]21C
inactive: all assays above

Cc1ccc(S(=O)(=O)NC(=O)NN2C[C@H]3CCC[C@@H]3C2)cc1
inactive: all assays above

CC[C@H](CO)NCCN[C@@H](CC)CO
inactive: all assays above

NS(=O)(=O)c1cc2c(cc1Cl)N[C@@H](C(Cl)Cl)NS2(=O)=O
inactive: all assays above

CCC(=O)O[C@@]1(C(=O)SCF)[C@@H](C)C[C@H]2[C@@H]3C[C@@H](F)C4=CC(=O)C=C[C@@]4(C)[C@]3(F)[C@@H](O)C[C@]21C
active: N140 3.98 µM | P93_24 3.55 µM | TAB165 3.16 µM
inactive: [1] | C2A | CP192 | CP247 | CP262 | CP268 | SC27B

C[C@@H]1Cc2ccccc2N1NC(=O)c1ccc(Cl)c(S(N)=O)c1 (stereo partly specified)
not listed: [1]
inactive: all other assays above

NS(=O)(=O)c1cc2c(cc1C(F)(F)F)N[C@H](Cc1ccccc1)NS2(=O)=O
inactive: all assays above

CC1(C)O[C@H]2C[C@@H]3[C@H]4CCC5=CC(=O)CC[C@@]5(C)[C@]4(F)[C@@H](O)C[C@@]3(C)[C@@]2(C(=O)CCl)O1
active: 3D7 3.98 µM | ATS189 3.55 µM | ATS95 1.58 µM | CP247 3.98 µM | CP252 3.55 µM | CP265 3.98 µM | N140 2.51 µM | P93_24 3.55 µM | PC15 3.55 µM | TAB109 1.41 µM | TAB165 3.16 µM
inactive: [1] | PC49

CCC[C@@H]1O[C@@H]2C[C@@H]3[C@H]4CCC5=CC(=O)C=C[C@@]5(C)[C@H]4[C@H](O)C[C@@]3(C)[C@@]2(C(=O)CO)O1
active: 3D7 7.94 µM | ATS189 7.08 µM | CP247 8.91 µM | CP252 11.2 µM | Dd2 12.6 µM | P93_24 8.91 µM | TAB109 7.94 µM | TAB165 11.2 µM
inactive: CP262 | CP268

C[C@H]1CC[C@]2(OC1)O[C@@H]1C[C@@H]3[C@@H]4CC[C@H]5C[C@@H](O)CC[C@]5(C)[C@@H]4CC(=O)[C@@]3(C)[C@H]1[C@@H]2C
inactive: all assays above

CCCC[C@H](CC)CN1CN(C[C@@H](CC)CCCC)CC(C)(N)C1
inactive: all assays above

COCC(=O)Nc1c(I)c(C(=O)NC[C@@H](O)CO)c(I)c(C(=O)N(C)C[C@@H](O)CO)c1I
inactive: all assays above

CC(C)NC[C@H]1CCc2cc(CO)c([N+](=O)[O-])cc2N1
not listed: CP262
inactive: all other assays above
